# Compound activity deposited in PubChem BioAssay by several laboratories.
# In the library only some 4.3% were active in any assay of this set; here they are far more common.
# esBAF inh: SWI/SNF esBAF complex inhibition; AID 602393; reporter increase, % at 12.5 µM; 350,000 tested, 2% active; mouse ES cells, Bmi1-luciferase knock-in reporter, 24 h; 100% = twice the neutral-well signal; in the data active = activation above about 40%; inconclusive = no clear call, values can overlap the other calls;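 also: a rise in the Bmi1 reporter signal indicates esBAF inhibition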
# MITF act: MITF TRPM1 promoter activation in melanoma cells. activation, % at 12.5 µM. SK-MEL-5 TRPM1-promoter luciferase, 24 h; % of positive control, neutral wells = 0. 300,000 tested, 0.75% active;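 active = mean activation of at least 80% with every replicate also reaching 80%; inconclusive = mean reaches 80% but some replicate falls short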
# HSF1 inhib: HSF1 inhibition | NIH3T3-HGL HSE-luciferase, MG132-induced, luminescence 8 h; active compounds read low | activity change, negative = inhibition, % at 7.5 µM (by protocol) | 300,000 tested, 0.77% active | AID 2098;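 active = more than half of replicate wells show activity change below -50%, luminescence cut by over half; inconclusive = some wells, but at most half, below -50%; inactive = no replicate well below -50%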;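 also: luciferase reports HSF-1 transcriptional activity via heat shock element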
# Wnt act: Wnt/beta-catenin pathway activation. Wnt/beta-catenin reporter cell assay, activator, plate reader. activation, % at 9.35 µM. 300,000 tested, 1.2% active; in the data active = activation above about 30%, passing the limit was not always enough; inconclusive = no clear call, values can overlap the other calls
# SMARCA2 activ: increases SMARCA2 function in MMTV reporter cells; MG213 cells, MMTV-luciferase reporter, dexamethasone, overnight; activation, % at 9.1 µM; 370,000 tested, 1% active; in the data active = activation above about 7.8%
# HSF-1 act: increases HSF-1 driven luciferase reporter signal. AID 504408. 300,000 tested, 1.7% active. NIH3T3-HGL HSF-1 luciferase reporter, MG132, 8 h; 100% = twice DMSO control signal. activation, % at 9 µM;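 active = mean replicate activation of at least 50% with a set share of replicates each reaching 50%; inconclusive = only one of those two conditions met; inactive = mean below 50% and too few replicates reaching it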
# A number is an active result; - = inactive; ? = inconclusive; . = no result shown.
SMILES,esBAF inh,MITF act,HSF1 inhib,Wnt act,SMARCA2 activ,HSF-1 act
CCCNC(=O)Nc1ccc2c(c1)C(=O)N(C)[C@H]1CC[C@H](CC(=O)Nc3ccccc3F)O[C@@H]1CO2,-,.,.,.,.,.
Cc1cccc(C(=O)Nc2nc3ccc(S(C)(=O)=O)cc3s2)c1,46,.,-,-,-,-
CCOc1ccc2nc(N3CCOCC3)nc(C)c2c1,-,98.8,-,.,-,-
Cc1ccc(C=Nc2ccccc2C(N)=O)s1,.,-,-,-,-,63
Cc1ccccc1-c1cn(-c2ccccc2)c(=S)[nH]1,-,-,-,-,-,-
COc1ccc(NC(=O)Nc2ccc3c(c2)C(=O)N([C@@H](C)CO)C[C@@H](C)[C@@H](CN(C)S(=O)(=O)c2ccc(Cl)cc2)OCCCC[C@@H](C)O3)cc1,-,.,.,.,.,.
Cc1noc(C)c1S(=O)(=O)Nc1ccc2c(c1)C(=O)N([C@@H](C)CO)C[C@@H](C)[C@H](CN(C)S(C)(=O)=O)OCCCC[C@@H](C)O2,-,.,.,.,.,.
O=c1cc(-c2ccccc2)[nH]n1-c1nc2ccccc2[nH]1,.,-,-,.,-,-
COc1ccc(-c2cn(CC[C@@H]3CC[C@@H](NC(=O)Cc4ccccn4)[C@@H](CO)O3)nn2)cc1,-,.,.,.,.,.
O=C(N[C@@H]1CC[C@@H](CC(=O)N2CCN(c3ccccc3)CC2)O[C@H]1CO)c1ccncc1,-,.,.,.,.,.
N#Cc1ccc(NC(=O)c2cccs2)nc1,?,86,-,-,-,-
CO[C@H]1CN(C)C(=O)c2cc(NC(=O)c3ccccc3F)ccc2OC[C@H](C)N(C)C[C@H]1C,-,.,.,.,.,.
COC(=O)c1ccc(CSc2nc(N)cc(N)n2)cc1,52,-,-,.,-,-
CNc1cc(-c2cnn(CC(C)C)c2)ncn1,51.2,.,.,?,-,.
COc1ccc(CCNC(=O)COc2ccc(N(C)S(=O)(=O)c3ccc(C)cc3)cc2)cc1,-,-,-,-,-,53
Oc1ccc(N=Nc2ccc(Br)cc2)c(O)c1,-,-,-,-,-,-
O=C1CC(c2ccc(O)c(O)c2)Oc2cc(O)cc(O)c21 (centres undefined),-,-,-,-,-,-
C[C@@H]1CN([C@@H](C)CO)C(=O)c2cc(NC(=O)Cc3cn(C)c4ccccc34)ccc2O[C@@H]1CN(C)C(=O)Nc1ccc(F)cc1,-,.,.,.,.,.
O=C(Nc1cccc(O)c1)c1cccc(S(=O)(=O)N2CCCC2)c1,-,.,-,.,-,-
CCCN1[C@@H]2Cn3c(ccc(C4=CCCCC4)c3=O)[C@H]1[C@@H](C(=O)N1CCOCC1)[C@@H]2CO,-,.,.,.,.,.
C[C@@H]1CN([C@@H](C)CO)C(=O)c2cc(-c3ccccc3F)cnc2O[C@H]1CN(C)Cc1ccccc1,-,.,.,.,.,.
CCC(=O)N1[C@H](CNC(C)=O)[C@H](c2ccc(-c3cccc(F)c3)cc2)[C@@H]1CO,-,.,.,.,.,.
CCc1ccc2c(c1)/C(=C/C(=O)c1cccs1)C(=O)N2,-,.,-,.,-,-
CCOC(=O)N1CCC2(CC1)C(C#N)=C(N)Oc1n[nH]c(CSc3ccc(C)cc3)c12,-,.,-,70,-,-
CCCCN(CC)c1nc(N)c(C#N)c(CC#N)c1C#N,-,.,-,-,-,-
SMILES,esBAF inh,MITF act,HSF1 inhib,Wnt act,SMARCA2 activ,HSF-1 act
c1ccc2c3c([nH]c2c1)CCNC3,-,-,-,-,-,162
C(/C=C/c1ccco1)=N/N1CCN(c2ccccc2)CC1,-,113.0,-,.,-,-
COc1ccc2nc3sc(C(=O)NCCCN4CCc5ccccc5C4)cc3cc2c1,73,-,-,-,-,-
Cc1cc(N)n(-c2nc3ccccc3s2)n1,.,-,?,-,-,-
Cc1nnc(N/N=C/c2ccco2)n1N,-,-,-,-,-,56
O=[N+]([O-])c1ccc(S(=O)(=O)c2cccc(C(F)(F)F)c2)nc1,.,.,-95,.,.,-
Cc1occc1C(=O)Nc1sccc1C(N)=O,.,-,-,-,-,-
O=C1COc2ccc(S(=O)(=O)N3CCC(C(=O)NCc4ccc(F)cc4)CC3)cc2N1,-,-,-,-,-,-
CCCn1nnc(NC(=S)NC(=O)c2ccc(-c3ccc(Br)cc3)o2)n1,-,.,-,-,-,-
CC(=O)Nc1cc[n+](C(C)C(=O)c2ccc(Br)cc2)cc1 (centres undefined),.,-,-,-,-,-
O=C(N/N=C/c1cccc(F)c1)c1cc(-c2ccco2)nc2ccccc12,79,-,-,-,-,-
COC(=O)c1ccc2nc(NC(=O)C(C)C)sc2c1,.,-,-,-,-,-
CCOc1ccc2c(c1)[N+](C)(C)C(C)(C)C=C2C,.,-,-80,-,-,-
COC(=O)c1c(NC(=O)c2ccc(C)cc2)csc1C,.,.,-,36,-,-
N/C(=N\OC(=O)C12CC3CC(CC(C3)C1)C2)c1ccccn1,75,98,-,.,-,-
Fc1ccc(C2NC(=S)NC3=C2N2CCC3CC2)cc1 (centres undefined),-,-,-,-,-,53
CC(C)Cc1nnc(NC(=O)CCC(=O)Nc2ccccc2)s1,-,-,-,-,-,-
O=C(Oc1ccc2c(c1)OCO2)c1cc2c(s1)CCC2,-,-,-,-,-,81
Cc1cc(C(=O)Nc2ccc3c(c2)C(=O)N(C)[C@@H]2CC[C@H](CC(=O)NCC(F)(F)F)O[C@@H]2CO3)no1,-,.,.,.,.,.
